Our source for the outcome and fluorescence, relative to Rose Bengal values is PubChem BioAssay (Tox21).

The structures appear in SMILES notation. Values without a mark were called inactive. Calls of active or inactive are those of the source. The call rests on the fitted dose curve; in most records, active means well fitted curve in the direction sought with a large enough effect in the repeat runs; inconclusive means weak or mixed curves; inactive means flat fitted curve, though single readings scatter.
On the % scale 0 is the no-effect control and ±100 the full control effect.

This assay in a line: qHTS assay to test for compound auto fluorescence at 590 nm (red) in HepG2 cells (AID 720674). To be noted: HepG2 autofluorescence, red 540/590 nm, 1 h; series mostly up to 91.3 µM. An excerpt: U.S. Tox21 Program National Center for Advancing Translational Sciences [NCATS] NIH Chemical Genomics Center [NCGC] U.S. Environmental Protection Agency [EPA] National Institutes of Environmental Health Sciences [NIEHS] National Toxicology Program [NTP] U.S. Food and Drug Administration [FDA] Tox21 Assay Overview: Compound auto fluorescence often interferes with screening of the compound library against various biological targets and signaling pathways. Some of these compounds may have fluorophoric properties. Such properties may interfere with the assay outputs resulting in false positives and/or negatives. To decrease such complications and ensure the compound activities are relevant in terms of biological response, the Tox21 10K compound library was screened for auto fluorescence. From the fluorophores used as reporter signals in our screening assays, the auto fluorescence equivalencies of compounds against three fluorophores have been evaluated: Triamterene, Fluorescein and Rose Bengal sodium for blue, green and red fluorescence, respectively. The fluorescence intensities were measured using Excitation/Emission wavelengths at 405/460nm, 485/535nm and 540/590nm for blue, green and red labels, respectively. This assay includes the red fluorescence data.
Tox21 Assay Protocol Summary: 2,000 HepG2 cells in 5 uL of culture medium (MEM containing 10% FBS) per well were dispensed into black wall/clear bottom 1536-well plates using a Multidrop Combi Dispenser (ThermoFisher Scientific, Waltham, MA). The assay plates were incubated overnight at 37 C to allow cell attachment to the well bottom, followed by the transfer of 23 nL compound or DMSO vehicle by a pintool work station (Kalypsys , San Diego, CA). After the assay plates were incubated for 1 hr at 37 C and 5% CO2, fluorescence intensities in the assay plates were measured by an Envision (PerkinElmer, Shelton, CT) plate reader using three labels for measuring blue, green and red fluorescence at […] 460, 535 and 590 nm respectively.
Background: qHTS replaces the single test concentration by a dilution series.
Regarding `O=C(/C=C/c1ccccc1)OCCc1ccccc1`, the molecule was classed as inactive.

Take `Brc1cc(Br)c(Oc2cc(Br)c(Br)cc2Br)cc1Br`: the molecule was classed as inactive.

Regarding `CCC1NC(=O)c2cc(S(N)(=O)=O)c(Cl)cc2N1` (stereo not given), the fluorescence, relative to Rose Bengal was 0.403% [at 18.6 µM].

Take `CC(=O)[C@H]1[C@H](C#N)C[C@H]2[C@@H]3CC=C4C[C@@H](O)CC[C@]4(C)[C@H]3CC[C@@]21C`: the call was inactive.

Consider `CN1CCCC(n2nc(Cc3ccc(Cl)cc3)c3ccccc3c2=O)CC1` (stereo not given), for which the call was inactive.

With `O=C1c2ccccc2C(=O)N1CCc1noc(-c2ccc(CN3CCCCCC3)s2)n1`, the molecule was called inactive.

Turning to `O=C(CCc1ccc(O)cc1)c1c(O)cc(O)cc1O`, the molecule was classed as inactive.

Turning to `OCCN1CCN(CCCN2c3ccccc3Sc3ccc(Cl)cc32)CC1`, the fluorescence, relative to Rose Bengal was 0.837% [at 18.6 µM].

Turning to `O=C(OCC(O)CO)c1ccccc1Nc1ccnc2cc(Cl)ccc12` (stereo not given), the fluorescence, relative to Rose Bengal is 0.0018% [at 18.6 µM].

For the molecule `FC(F)(F)c1ccccc1Cl`, the molecule was classed as inactive.

In the case of `Cc1cscn1`, the outcome was inactive.

Take `CC(O)c1ccccc1` (stereo not given): the molecule was called inactive.

On to `CCOc1ccc(Cc2nccc3cc(OCC)c(OCC)cc23)cc1OCC`, for which the fluorescence, relative to Rose Bengal is 0.4% [at 18.6 µM].

On to `CC[N+](CC)(CCNC(=O)C(=O)NCC[N+](CC)(CC)Cc1ccccc1Cl)Cc1ccccc1Cl`, for which the call was inactive.

Turning to `C=COCC(C)C`, the outcome was inactive.

Regarding `O=c1cc(-c2ccccc2)oc2cc(O)cc(O)c12`, the outcome was inactive.

Take `CC[C@]1(O)C[C@H]2CN(CCc3c([nH]c4ccccc34)[C@@](C(=O)OC)(c3cc4c(cc3OC)N(C=O)[C@H]3[C@@](O)(C(=O)OC)[C@H](OC(C)=O)[C@]5(CC)C=CCN6CC[C@]43[C@@H]65)C2)C1`: the call was inactive.

Turning to `CCCCOc1ccc(OCCCN2CCOCC2)cc1`, the fluorescence, relative to Rose Bengal was -0.141% [at 18.6 µM].

Regarding `Cc1ccc(Cl)c(Nc2ccccc2C(=O)O)c1Cl`, the molecule was classed as inactive.

For the molecule `Cc1cc(C)cc(N)c1`, the molecule was classed as inactive.

Turning to `Cc1c(C)c2c(c(C)c1OC(=O)CCC(=O)OCCO)CC[C@@](C)(CCC[C@H](C)CCC[C@H](C)CCCC(C)C)O2`, the molecule was classed as inactive.

For `Clc1ccc(Nc2nnc(Cc3ccncc3)c3ccccc23)cc1`, the result was inactive.

For the molecule `O=C(O)CCc1nc(-c2ccccc2)c(-c2ccccc2)o1`, the outcome was inactive.

`CCOC(=O)c1ccc(OCCN2C[C@H](O)[C@@H](O)[C@H](O)[C@H]2CO)cc1`: the molecule was called inactive.

For `N#CCc1ccc(Cl)cc1Cl`, the molecule was called inactive.

As for `O=C(Nc1cccc2c(=O)cc(-c3nn[nH]n3)oc12)c1ccc(OCCCCc2ccccc2)cc1`, the call was inactive.

As to `CN1CCCN=C1COC(=O)C(O)(c1ccccc1)C1CCCCC1` (stereo not given), the molecule was classed as inactive.

For `c1ccc2c(c1)CCc1ccccc1N2`, the molecule was classed as inactive.

Consider `C=C(C)C(=O)OCCOCCOC(=O)C(=C)C`, for which the result was inactive.

Take `O=[N+]([O-])c1cc(C2CCCCC2)c(O)c([N+](=O)[O-])c1`: the molecule was classed as inactive.

In the case of `CN1CCCC(CC2c3ccccc3Sc3ccccc32)C1` (stereo not given), the fluorescence, relative to Rose Bengal was 0.272% [at 18.6 µM].

For `CC/C=C1/OC(=O)c2ccccc21`, the outcome was inactive.

For `O=C1NCCN1CCO`, the molecule was called inactive.

`NCCNCCO`: the call was inactive.

For `CC1(C)[C@H](C(=O)O)N2C(=O)C[C@H]2S1(=O)=O`, the molecule was classed as inactive.

With `N#[N+]c1ccc2c(S(=O)(=O)[O-])cccc2c1O`, the outcome was inactive.

In the case of `CN1CC(=O)N2[C@H](c3ccc4c(c3)OCO4)c3[nH]c4ccccc4c3C[C@@H]2C1=O`, the molecule was classed as inactive.

For `COC(=O)CCS`, the molecule was classed as inactive.

As for `CN(C(=O)CN(CCO)CC(=O)N(C)C(C)(C)Cc1ccccc1)C(C)(C)Cc1ccccc1`, the fluorescence, relative to Rose Bengal was -0.825% [at 18.6 µM].

As for `C/C=C\C/C=C/CCCCCCCCOC(C)=O`, the molecule was classed as inactive.
